Measured values from the supplement of paper PMC7366291.
Where a name gives a salt, the structure may show the parent alone. ± gives the standard deviation or the standard deviation of the averaged measurements.

Key:
Conditions in all cases: 25 µM; exposure: 24-48 hpf
[1] = tested on: Danio rerio Tg(wt1b:EGFP) embryo, pronephros; assay: glomerular separation, fold change vs DMSO control; higher = glomeruli further apart (abnormal)
Summary of the method: (§1)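 Using a Fiji macro, distances and angles were calculated from 16 reference points set by hand on maximum projections of pronephroi imaged dorsally (470 nm, 10 z-slices) in agarose-filled 96-well plates. The dechorionated Tg(wt1b:EGFP) zebrafish embryos had received 25 μM compound in 0.5% DMSO in HEPES-buffered E3 with 0.003% PTU from 24 to 48 hpf at 28.5°C. Values more than 2 SD from a feature's mean were excluded. Each feature appears as a fold change over the mean of DMSO-treated embryos from the same day.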

[2] = tested on: Danio rerio Tg(wt1b:EGFP) embryo, pronephros; assay: glomerular width (mean of left and right), fold change vs DMSO control; higher = wider glomerulus
Summary of the method: as §1

[3] = tested on: Danio rerio Tg(wt1b:EGFP) embryo, pronephros; assay: fraction of imaged embryos annotated as normal kidney; higher = less nephrotoxic; extreme values may be limits of the assay
Summary of the method: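 Dechorionated Tg(wt1b:EGFP) zebrafish embryos were incubated with 25 μM compound in 0.5% DMSO, 5 mM HEPES-buffered E3 and 0.003% PTU from 24 to 48 hpf at 28.5°C. Pronephroi were then imaged by widefield fluorescence, and the fraction of embryos per treatment assigned by hand to the normal-kidney category is given.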

[4] = tested on: Danio rerio Tg(wt1b:EGFP) embryo, pronephros; assay: pronephric angle neck segment to proximal convoluted tubule (mean of left and right), fold change vs DMSO control; higher = larger pronephric angle
Summary of the method: as §1

| SMILES | glomerular separation [1] | glomerular width [2] | fraction of imaged embryos annotated as normal kidney [3] | pronephric angle neck segment [4] |
| --- | --- | --- | --- | --- |
| O=c1oc2ccccc2c(O)c1Cc1c(O)c2ccccc2oc1=O [Dicumarol] | 0.799 ± 0.23 | 0.772 ± 0.025 | 0.9 | 1.14 ± 0.08 |
| Clc1ccc(C(Cn2ccnc2)OCc2c(Cl)cccc2Cl)c(Cl)c1 (configuration not stated) [Isoconazole] | 3.36 ± 1.9 | 0.669 ± 0.052 | 0.167 | 1.64 ± 0.076 |
| COc1ccccc1O [Guaiacol] | 1.03 ± 0.3 | 1.007 ± 0.0036 | 0.917 | 1.02 ± 0.035 |
| C[N+](C)(C)CCOC(N)=O [Carbachol] | 0.868 ± 0.25 | 1 ± 0.013 | 0.667 | 1.01 ± 0.047 |
| Cc1cn[nH]c1 [Fomepizole] | 0.953 ± 0.37 | 1.0458 ± 0.00026 | 0.917 | 1.01 ± 0.018 |
| COc1ccc2[nH]c([S+]([O-])Cc3ncc(C)c(OC)c3C)nc2n1 (configuration not stated) [Tenatoprazole] | 1.61 ± 0.86 | 0.93 ± 0.064 | 0.917 | 1.17 ± 0.069 |
| COc1cccc2c1C(=O)c1c(O)c3c(c(O)c1C2=O)C[C@@](O)(C(C)=O)C[C@@H]3O[C@H]1C[C@H](N)[C@H](O)[C@H](C)O1 [Daunorubicin hydrochloride] | 0.979 ± 0.36 | 1.03 ± 0.019 | 0.917 | 1.04 ± 0.025 |
| CCOc1ccccc1OCC1CNCCO1 (configuration not stated) [Viloxazine hydrochloride] | 1.35 ± 0.55 | 0.9002 ± 0.0018 | 0.833 | 1.04 ± 0.062 |
| C[C@@]1(O)CCOC(=O)C1 [Mevalonic-D, L acid lactone] | 0.897 ± 0.23 | 1.09 ± 0.03 | 0.75 | 1.062 ± 0.0042 |
| CC1CS(=O)(=O)CCN1/N=C/c1ccc([N+](=O)[O-])o1 (configuration not stated) [Nifurtimox] | 0.837 ± 0.36 | 0.986 ± 0.038 | 0.917 | 0.938 ± 0.045 |
| COc1c(N2CCNC(C)C2)c(F)cc2c(=O)c(C(=O)O)cn(C3CC3)c12 (configuration not stated) [Gatifloxacin] | 0.71 ± 0.24 | 1.02 ± 0.054 | 0.917 | 1 ± 0.04 |
| CN1CCN(CCCN2c3ccccc3Sc3ccc(Cl)cc32)CC1 [Prochlorperazine dimaleate] | 1.05 ± 0.37 | 1.01 ± 0.033 | 0.833 | 1.02 ± 0.027 |
| Nc1c2c(nc3ccccc13)CCCC2 [Tacrine hydrochloride] | 1.09 ± 0.33 | 1.01 ± 0.029 | 0.833 | 1.03 ± 0.042 |
| Cc1cc2c(cc1S(N)(=O)=O)S(=O)(=O)CCC2 [Meticrane] | 0.987 ± 0.28 | 0.9447 ± 0.0016 | 0.917 | 1.01 ± 0.04 |
| CC(N)CCCC(C)(C)O (configuration not stated) [Heptaminol hydrochloride] | 1.19 ± 0.48 | 1 ± 0.044 | 0.75 | 0.971 ± 0.023 |
| CCN(CC)C(=O)Nc1ccc(OCC(O)CNC(C)(C)C)c(C(C)=O)c1 (configuration not stated) [Celiprolol hydrochloride] | 0.729 ± 0.21 | 1.03 ± 0.018 | 0.833 | 0.964 ± 0.046 |
| CCN(CC)CCOC(=O)C1(c2ccc([N+](=O)[O-])cc2)CCCC1 [Nitrocaramiphen hydrochloride] | 0.899 ± 0.43 | 0.971 ± 0.037 | 0.909 | 0.984 ± 0.075 |

| SMILES | glomerular separation [1] | glomerular width [2] | fraction of imaged embryos annotated as normal kidney [3] | pronephric angle neck segment [4] |
| --- | --- | --- | --- | --- |
| O=C(Cn1ccnc1[N+](=O)[O-])NCCO [Etanidazole] | 0.807 ± 0.34 | 1.06 ± 0.014 | 0.917 | 0.9304 ± 0.004 |
| Cc1noc(NS(=O)(=O)c2ccc(N)cc2)c1C [Sulfisoxazole] | 0.975 ± 0.37 | 1.04 ± 0.058 | 0.75 | 0.97 ± 0.044 |
| CCCNCC(O)COc1ccccc1C(=O)CCc1ccccc1 (configuration not stated) [Propafenone hydrochloride] | 1.06 ± 0.39 | 1.05 ± 0.0038 | 0.818 | 1.13 ± 0.035 |
| CC(C(O)c1ccc(O)cc1)N1CCC(Cc2ccccc2)CC1 (configuration not stated) [Ifenprodil tartrate] | 0.712 ± 0.33 | 1.04 ± 0.024 | 1 | 0.942 ± 0.089 |
| CN(C)CCc1c[nH]c2ccc(C[C@H]3COC(=O)N3)cc12 [Zolmitriptan] | 0.75 ± 0.13 | 0.941 ± 0.034 | 0.833 | 1.03 ± 0.019 |
| Cn1c(=O)c2nc[nH]c2n(C)c1=O [Theophylline monohydrate] | 0.92 ± 0.21 | 0.999 ± 0.047 | 1 | 1 ± 0.011 |
| C[C@]12CC[C@@H]3c4ccc(OS(=O)(=O)O)cc4CC[C@H]3[C@@H]1CCC2=O [Estropipate] | 1.27 ± 0.59 | 0.95203 ± 0.00068 | 0.75 | 1.02 ± 0.012 |
| CC(NCCC(c1ccccc1)c1ccccc1)c1ccccc1 (configuration not stated) [Fendiline hydrochloride] | 1.17 ± 0.28 | 0.995 ± 0.018 | 0.727 | 1 ± 0.036 |
| Cc1ccc(NC(=O)c2ccc(CN3CCN(C)CC3)cc2)cc1Nc1nccc(-c2cccnc2)n1 [Imatinib] | 1.09 ± 0.42 | 0.9892 ± 0.0063 | 1 | 1.01 ± 0.018 |
| CC(C)[N+](C)(CCOC(=O)C1c2ccccc2Oc2ccccc21)C(C)C [Propantheline bromide] | 1.29 ± 0.47 | 0.966 ± 0.062 | 0.667 | 0.942 ± 0.01 |
| CC(C)Cn1cnc2c(N)nc3ccccc3c21 [Imiquimod] | 0.76 ± 0.31 | 0.944 ± 0.089 | 1 | 0.978 ± 0.037 |
| CNC1(C)C2CCC(C2)C1(C)C (configuration not stated) [Mecamylamine hydrochloride] | 1.09 ± 0.32 | 0.973 ± 0.089 | 0.833 | 1.07 ± 0.074 |
| Cc1cccc(C)c1NC(=O)C(C)N (configuration not stated) [Tocainide hydrochloride] | 1.08 ± 0.37 | 0.975 ± 0.0083 | 1 | 0.941 ± 0.048 |
| O=C(O)CCc1nc(-c2ccccc2)c(-c2ccccc2)o1 [Oxaprozin] | 4.33 ± 1.5 | 0.672 ± 0.032 | 0 | 1.87 ± 0.14 |
| O=C(NCCN1CCOCC1)c1ccc(Cl)cc1 [Moclobemide] | 0.89 ± 0.26 | 1.01 ± 0.088 | 0.833 | 0.969 ± 0.011 |
| CN1CCCC(n2nc(Cc3ccc(Cl)cc3)c3ccccc3c2=O)CC1 (configuration not stated) [Azelastine hydrochloride] | 0.737 ± 0.21 | 0.885 ± 0.04 | 1 | 1.11 ± 0.024 |
